40 compounds from PubChem BioAssay (NCI) can be followed below.

About 79,000 compounds went through this panel and 15% of them were active in at least one assay; those are over-represented in the sample as a whole. Activity calls are given as the source filed them. No stated cut-off is given here; in the data, active means growth inhibition above about 70%; inactive means the rest.

The nature of one assay: NCI Yeast Anticancer Drug Screen. Data for the rad50 strain (AID 155).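 Further: 0% = growth of vehicle-only cultures of the same strain.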 To be noted: S. cerevisiae rad50 strain growth inhibition; at 50.0 µM; active compounds read high. An outline of the steps: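 A DNA repair-deficient yeast mutant serves as the test organism; compound-induced growth inhibition is calculated against vehicle-treated cells.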
As for `O=C(O)C(C1=CCCCC1)C1(O)CCCCC1` (stereo not given), the growth inhibition was -9.15% (inactive).

For the compound `CCc1c(C)[nH]c(C2=NCCC2)c1C`, the growth inhibition was -10.6% (inactive).

Consider `CC1C(O)C(c2ccccc2)(c2ccccc2)C(C)CN1C` (stereo not given), for which the growth inhibition was -5.65% (inactive).

On to `CN(C)Cc1ccccc1COC(=O)c1ccccc1`, for which the growth inhibition was 19.1% (inactive).

In the case of `CCC(=N)C(c1ccccc1)(c1ccccc1)C(C)CN(C)C` (stereo not given), the growth inhibition is 23.6% (inactive).

In the case of `CC(=O)OC1/C=C(\C)C(OC(C)=O)C/C=C(/C)CCC2C(/C=C/C1=O)C2(C)C` (stereo not given), the growth inhibition was 78.9% (active).

On to `COc1cc(COC(=O)Nc2ccccc2F)cc(OC)c1OC`, for which the growth inhibition was -4.9% (inactive).

On to `Cc1ccc(S(=O)(=O)c2ccc(O)c(C)c2)c(O)c1` (tested in a mixture with another compound), for which the growth inhibition is 36.6% (inactive).

On to `Nc1nc(N)c2ccccc2n1`, for which the growth inhibition is -11.3% (inactive).

In the case of `COCCOC(=O)c1ccccc1Cl`, the growth inhibition is 23.7% (inactive).

As to `COC(=O)/C=C/c1cc(OC)c2c(c1)C(C(=O)OC)C(c1ccc(O)c(OC)c1)O2` (stereo not given), the growth inhibition was -2.75% (inactive).

For the compound `O=c1[nH]c2ccccc2nc1/C=C/n1c(=S)[nH]c2ccccc21`, the growth inhibition was -31.4% (inactive).

With `COC1(OC)C=NNc2nccn21`, the growth inhibition was 2.05% (inactive).

With `CC(C)Nc1nc(N)nc2nc(-c3ccc(Cl)cc3)c(-c3ccc(Cl)cc3)nc12`, the growth inhibition was -8.7% (inactive).

For `CCOC(=O)/C(=C/c1ccc(C(=O)OC)cc1)N(CC)CC`, the growth inhibition was -26.5% (inactive).

As for `C=C(CN(C)C)C1(c2ccccc2)CC2(CCCC2)C(=O)O1` (stereo not given), the growth inhibition was 24.2% (inactive).

In the case of `CC(C)CCOC(=O)CC(CC(=O)OCCC(C)C)C(=O)OCCC(C)C`, the growth inhibition was 20.9% (inactive).

As for `CNCCC1CCCCCC1`, the growth inhibition was 1.8% (inactive).

As for `CCCCC1(O)CC2CC1C(C)C2(C)C` (stereo not given), the growth inhibition is 0.3% (inactive).

As to `O=C1C=C(Nc2ccc3ccccc3c2[N+](=O)[O-])c2ccccc2C1=O`, the growth inhibition is 27.2% (inactive).

As to `CCN(CC)C(=O)c1ccc(C(C)C)cc1`, the growth inhibition was 20.4% (inactive).

Consider `CCCCCCCCCCCCSC(=O)CCC(=O)O`, for which the growth inhibition was -49.5% (inactive).

On to `O=C(O)C(=O)NCc1cnccn1`, for which the growth inhibition was 10.9% (inactive).

For the compound `NC(CCC1CCCCC1)C(=O)O` (stereo not given), the growth inhibition is -7.75% (inactive).

For `N=c1nc2n(cc1F)C1OC(CO)C(O)C1O2` (stereo not given), the growth inhibition was -18.1% (inactive).

Take `CCCCNCCOC(=O)c1ccc(N)cc1`: the growth inhibition was 2.9% (inactive).

As to `NC(N)=NC(N)=Nc1c(F)c(F)c(F)c(F)c1F`, the growth inhibition is -17.4% (inactive).

For `CCO/C=C1\SC(=S)N(CCc2ccc(OC)c(OC)c2)C1=O`, the growth inhibition is -0.85% (inactive).

For the compound `CCN1C(=O)N(C)C(O)c2c1nc1ccccn1c2=O` (stereo not given), the growth inhibition is -14.1% (inactive).

As for `CCOC(=O)COS(=O)(=O)C(F)(F)F`, the growth inhibition was 21.6% (inactive).

Take `CCN(CC)C(=O)c1c2nc3c(C(=O)N(CC)CC)ccc(C)c3oc-2c(C)c(=O)c1N`: the growth inhibition is 24.6% (inactive).

For `CCCCCCCCCCCCCCCCN(C)C(=S)c1ccc(OC)cc1`, the growth inhibition was 25.4% (inactive).

On to `O=C(c1ccccc1)c1ccc2cccc3c2c1CC3`, for which the growth inhibition is 40.2% (inactive).

Regarding `S=c1nc[nH]c2c1ncn2C1CCCC1`, the growth inhibition is -2.25% (inactive).

For `CN1CCN(Cc2cc(C(C)(C)C)cc(-c3ccccc3)c2O)CC1`, the growth inhibition was 39.4% (inactive).

`CC(=O)OC1OC(COC(=O)c2ccccc2)C(OC(=O)c2ccccc2)C1OC(=O)c1ccccc1` (stereo not given): the growth inhibition is -60.6% (inactive).

For the compound `CCCC(CCC)C(=O)O`, the growth inhibition was -18% (inactive).

As to `O=C(O)CCC1CC1C(=O)c1ccccc1` (stereo not given), the growth inhibition is 15.2% (inactive).

Regarding `O=C1CCCCCCCS(=O)(=O)C1`, the growth inhibition was -8.55% (inactive).

On to `CN(C)CC1CCC/C(=C\c2ccc(N(C)C)cc2)C1=O` (stereo not given), for which the growth inhibition was -18.6% (inactive).

A further assay can be described thus: NCI Yeast Anticancer Drug Screen. Data for the mec2-1 strain (AID 157). To be noted: S. cerevisiae mec2-1 strain, at 50.0 µM, active compounds read high. An outline of the steps: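 Vehicle-treated cultures served as reference for growth inhibition of compound-exposed mec2-1 yeast.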
As to `O=C(O)C(C1=CCCCC1)C1(O)CCCCC1` (stereo not given), the growth inhibition was -5.45% (inactive).

As for `CCc1c(C)[nH]c(C2=NCCC2)c1C`, the growth inhibition is -9.6% (inactive).

On to `CC1C(O)C(c2ccccc2)(c2ccccc2)C(C)CN1C` (stereo not given), for which the growth inhibition was -4.95% (inactive).

Take `CN(C)Cc1ccccc1COC(=O)c1ccccc1`: the growth inhibition was 20.1% (inactive).

Take `CCC(=N)C(c1ccccc1)(c1ccccc1)C(C)CN(C)C` (stereo not given): the growth inhibition is -7.3% (inactive).

As to `CC(=O)OC1/C=C(\C)C(OC(C)=O)C/C=C(/C)CCC2C(/C=C/C1=O)C2(C)C` (stereo not given), the growth inhibition was 74.4% (active).

As for `COc1cc(COC(=O)Nc2ccccc2F)cc(OC)c1OC`, the growth inhibition is -19.1% (inactive).

For `Cc1ccc(S(=O)(=O)c2ccc(O)c(C)c2)c(O)c1` (tested in a mixture with another compound), the growth inhibition is 22.9% (inactive).

Regarding `Nc1nc(N)c2ccccc2n1`, the growth inhibition is 13.8% (inactive).

As to `COCCOC(=O)c1ccccc1Cl`, the growth inhibition was 15.6% (inactive).

Regarding `COC(=O)/C=C/c1cc(OC)c2c(c1)C(C(=O)OC)C(c1ccc(O)c(OC)c1)O2` (stereo not given), the growth inhibition is 7.6% (inactive).

Consider `O=c1[nH]c2ccccc2nc1/C=C/n1c(=S)[nH]c2ccccc21`, for which the growth inhibition is -28.2% (inactive).

`COC1(OC)C=NNc2nccn21`: the growth inhibition is -2.5% (inactive).

For `CC(C)Nc1nc(N)nc2nc(-c3ccc(Cl)cc3)c(-c3ccc(Cl)cc3)nc12`, the growth inhibition was -2.5% (inactive).

On to `CCOC(=O)/C(=C/c1ccc(C(=O)OC)cc1)N(CC)CC`, for which the growth inhibition was -20.5% (inactive).

In the case of `C=C(CN(C)C)C1(c2ccccc2)CC2(CCCC2)C(=O)O1` (stereo not given), the growth inhibition was 12% (inactive).

For the compound `CC(C)CCOC(=O)CC(CC(=O)OCCC(C)C)C(=O)OCCC(C)C`, the growth inhibition is -14.5% (inactive).

As to `CNCCC1CCCCCC1`, the growth inhibition was 5.45% (inactive).

Regarding `CCCCC1(O)CC2CC1C(C)C2(C)C` (stereo not given), the growth inhibition is 7.75% (inactive).

With `O=C1C=C(Nc2ccc3ccccc3c2[N+](=O)[O-])c2ccccc2C1=O`, the growth inhibition is 17.4% (inactive).

Consider `CCN(CC)C(=O)c1ccc(C(C)C)cc1`, for which the growth inhibition is 14.8% (inactive).

For `CCCCCCCCCCCCSC(=O)CCC(=O)O`, the growth inhibition was -11.9% (inactive).

For the compound `O=C(O)C(=O)NCc1cnccn1`, the growth inhibition was -8.25% (inactive).

For the compound `NC(CCC1CCCCC1)C(=O)O` (stereo not given), the growth inhibition was 6.8% (inactive).

Take `N=c1nc2n(cc1F)C1OC(CO)C(O)C1O2` (stereo not given): the growth inhibition is 7.7% (inactive).

With `CCCCNCCOC(=O)c1ccc(N)cc1`, the growth inhibition was 2% (inactive).

Take `NC(N)=NC(N)=Nc1c(F)c(F)c(F)c(F)c1F`: the growth inhibition was -33.1% (inactive).

For the compound `CCO/C=C1\SC(=S)N(CCc2ccc(OC)c(OC)c2)C1=O`, the growth inhibition is -6.85% (inactive).

As to `CCN1C(=O)N(C)C(O)c2c1nc1ccccn1c2=O` (stereo not given), the growth inhibition was -8.35% (inactive).

On to `CCOC(=O)COS(=O)(=O)C(F)(F)F`, for which the growth inhibition was -12.7% (inactive).

Turning to `CCN(CC)C(=O)c1c2nc3c(C(=O)N(CC)CC)ccc(C)c3oc-2c(C)c(=O)c1N`, the growth inhibition was 7.35% (inactive).

With `CCCCCCCCCCCCCCCCN(C)C(=S)c1ccc(OC)cc1`, the growth inhibition was -3.4% (inactive).

On to `O=C(c1ccccc1)c1ccc2cccc3c2c1CC3`, for which the growth inhibition was 14.6% (inactive).

In the case of `S=c1nc[nH]c2c1ncn2C1CCCC1`, the growth inhibition was -4.75% (inactive).

For the compound `CN1CCN(Cc2cc(C(C)(C)C)cc(-c3ccccc3)c2O)CC1`, the growth inhibition was -25.1% (inactive).

With `CC(=O)OC1OC(COC(=O)c2ccccc2)C(OC(=O)c2ccccc2)C1OC(=O)c1ccccc1` (stereo not given), the growth inhibition was -12.8% (inactive).

For the compound `CCCC(CCC)C(=O)O`, the growth inhibition is 3.45% (inactive).

Turning to `O=C(O)CCC1CC1C(=O)c1ccccc1` (stereo not given), the growth inhibition is 5.55% (inactive).

Regarding `O=C1CCCCCCCS(=O)(=O)C1`, the growth inhibition was -0.05% (inactive).

`CN(C)CC1CCC/C(=C\c2ccc(N(C)C)cc2)C1=O` (stereo not given): the growth inhibition is -44.9% (inactive).
